PubChem BioAssay
Unmarked numbers belong to inactive results. The source made the active and inactive calls.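 Rule for the calls: active = NADPH fluorescence slope more negative than the mean of all samples by about 3 SD, 99.7% confidence; inactive = the rest.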

The compounds below were run against Voltage-gated potassium channel subunit beta-2 (Rattus norvegicus) (UniProt P62483) (assay: enhancers of rat Kvbeta2 NADPH turnover – biochemical, NADPH fluorescence, primary screen (AID 623;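 note: fluorescence intensity change per second fitted from 20 to 320 s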)). Settings: Recombinant KvBeta, NADPH fluorescence decrease slope, 10 min; at 10 µM; active compounds read low.
Sequence of Voltage-gated potassium channel subunit beta-2 (Rattus norvegicus) (P62483 whole entry, looked up): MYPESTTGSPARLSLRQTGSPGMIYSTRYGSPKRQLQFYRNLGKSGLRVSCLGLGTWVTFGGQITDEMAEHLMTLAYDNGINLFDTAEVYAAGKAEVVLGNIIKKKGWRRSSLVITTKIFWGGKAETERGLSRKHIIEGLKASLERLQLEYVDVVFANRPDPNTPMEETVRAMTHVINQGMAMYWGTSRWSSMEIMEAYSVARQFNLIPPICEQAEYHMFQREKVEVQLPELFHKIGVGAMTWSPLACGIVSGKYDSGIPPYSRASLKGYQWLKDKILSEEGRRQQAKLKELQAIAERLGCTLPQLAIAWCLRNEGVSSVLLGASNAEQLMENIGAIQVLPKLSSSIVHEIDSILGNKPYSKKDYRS
Compound `Cc1nnc2n(-c3ccccc3)c(=O)c3c4c(sc3n12)CCCC4` has an NADPH fluorescence slope of -0.000128.
In the case of `Cc1c(NC(=O)c2ccc(=O)oc2)c(=O)n(-c2ccccc2)n1C`, the NADPH fluorescence slope is reported as -7.6e-06.
Work on `Cc1nc2sc(C#N)c(N)c2c2c1CCCC2` yielded an NADPH fluorescence slope of -1e-05.
Compound `Fc1ccc(-c2cnc[nH]2)cc1` has an NADPH fluorescence slope of -9.6e-05.
`CC(CCc1ccccc1)NCC(O)c1ccc(O)c(C(N)=O)c1` (centres undefined) showed an NADPH fluorescence slope of 2.9e-05.
In the case of `CCOC(=O)c1ccc2nc(NC(NC(C)=O)(C(=O)OC)C(F)(F)F)sc2c1` (centres undefined), the NADPH fluorescence slope is reported as -9.4e-05.
Compound `COc1cccc(N2C(=O)C(O)=C(C(C)=O)C2c2ccc(OC)c(OC)c2)c1` (centres undefined) has an NADPH fluorescence slope of -6.1e-06.
Work on `CCCCOc1ccccc1C(=O)NCCCC(=O)O` yielded an NADPH fluorescence slope of -0.000111.
`COc1ccc(CCn2c(=N)c(C#N)cc3c(=O)n4ccccc4nc32)cc1` gave an NADPH fluorescence slope of -1.4e-05.
`O=C(NC1CCS(=O)(=O)C1)c1c(NC(=O)C2COc3ccccc3O2)sc2c1CCCC2` (centres undefined) was tested, and the NADPH fluorescence slope was -4.5e-05.
Compound `Cc1nn(-c2ccccc2)c2c1C(=O)NC(=O)C(C)(C)C2` has an NADPH fluorescence slope of 4.3e-05.
With `O=C(Nc1ccccn1)NC(C(F)(F)F)C(F)(F)F` the NADPH fluorescence slope was -0.000163.
With `CCC(NC(=O)Nc1cc(OC)c(OC)c(OC)c1)(C(F)(F)F)C(F)(F)F` the NADPH fluorescence slope was -4e-05.
With `COC(=O)C(NC(C)=O)(Nc1ccccn1)C(F)(F)F` (centres undefined) the NADPH fluorescence slope was -0.000125.
Work on `CC1(C)CNC(=O)c2sc(N3CCOCC3)nc2C1` yielded an NADPH fluorescence slope of -4.4e-05.
With `CCN1CCc2c(C#N)c(N3CCCCC3)nc(NCc3ccccc3)c2C1` the NADPH fluorescence slope was -3.9e-05.
With `CCOC(=O)CNC(=O)Nc1ccccc1C(=O)OC` the NADPH fluorescence slope was -0.000189 (active).
With `CCn1nc(NC(=O)c2cccnc2)c2cc3ccccc3nc21` the NADPH fluorescence slope was -3.9e-05.
`Cn1c(=O)n(Cc2ccccc2)c(=O)c2c1nc(NCC1CCCO1)n2Cc1ccccc1` (centres undefined) gave an NADPH fluorescence slope of -0.000124.
Compound `COc1ccc2c(c1)n([O-])c1c([n+]2=O)CCC1` has an NADPH fluorescence slope of -3.5e-05.
In the case of `COc1ccc2c(c1)[nH]c1c(=O)n(CC3CCCO3)cnc12` (centres undefined), the NADPH fluorescence slope is reported as -4.3e-05.
For `CC(=O)c1c(OCC(=O)O)ccc2c(C)cc(=O)oc12`, the NADPH fluorescence slope was -6.6e-05.
Work on `O=C1C2ON(c3ccccc3)C(c3cccnc3)C2C(=O)N1c1ccccc1` (centres undefined) yielded an NADPH fluorescence slope of -2.9e-05.
In the case of `CCCCCn1c2nc3ccccc3nc2c2c(=O)n(CC(C)C)cnc21`, the NADPH fluorescence slope is reported as -4.4e-05.
For `Cc1nc2c(o1)CCc1ccccc1C2O` (centres undefined), the NADPH fluorescence slope was -4e-05.
With `Clc1ccc(-n2ncc3c(NCCCn4ccnc4)ncnc32)cc1` the NADPH fluorescence slope was -5.7e-05.
For `Nc1nnnn1/N=C/c1ccccn1`, the NADPH fluorescence slope was -6e-05.
For `c1ccc(CN2CCN(c3ncnc4c3[nH]c3ccccc34)CC2)cc1`, the NADPH fluorescence slope was -2.8e-05.
In the case of `Cc1cc2c(c(=O)o1)C(Cc1ccccc1)C(C#N)=C(N)O2` (centres undefined), the NADPH fluorescence slope is reported as -4.7e-05.
For `COc1cc(NC(=O)NC(C)(C(F)(F)F)C(F)(F)F)cc(OC)c1OC`, the NADPH fluorescence slope was -6.8e-05.
Work on `Cc1c(O)c(CN2CCCCC2)cc2c3c(c(=O)oc12)CCC3` yielded an NADPH fluorescence slope of -1.2e-06.
`CCOC(=O)c1[nH]c2ccc(Br)cc2c1NC(=O)CNC` showed an NADPH fluorescence slope of -6.6e-05.
For `COc1ccc(CCn2c(=N)c(C(=O)NCc3ccco3)cc3c(=O)n4ccccc4nc32)cc1`, the NADPH fluorescence slope was -1.6e-05.
`CN(C)/C=C1\N=C(c2ccc(Cl)cc2Cl)OC1=O` gave an NADPH fluorescence slope of -4e-05.
Compound `Cc1ccc(/C=N/n2nnnc2N)o1` has an NADPH fluorescence slope of -2.1e-05.
In the case of `COc1ccccc1N=Cc1nc(-c2ccccc2)oc1OC(C)=O`, the NADPH fluorescence slope is reported as -5.8e-05.
With `Cc1ccc2[nH]c3c(N4CCOCC4)ncnc3c2c1` the NADPH fluorescence slope was -2.2e-05.
In the case of `CC(=O)C1=C(O)C(=O)N(c2ccc(C(=O)O)cc2)C1c1ccccc1` (centres undefined), the NADPH fluorescence slope is reported as -5.9e-06.
`COc1ccccc1Nc1ncnc2c1cnn2-c1cccc(C)c1` showed an NADPH fluorescence slope of -3.8e-05.
